According to PubChem BioAssay AID651568 (National Center for Advancing Translational Sciences (NCATS), 2012):
The campaign covered roughly 1,200 compounds. About 55 (5%) were called active. A call without a number means that no potency is given here. Inconclusive results (about 15%) are left out. Calls follow the shape of the dose curve; as a rule, active = well fitted inhibition curve with a large enough effect; inconclusive = small, poorly fitted or top-dose-only effect; inactive = no such curve, though single readings can be large or run the other way. This excerpt belongs to a sample that is enriched for actives.

assay: qHTS Assay to Find Inhibitors of Chronic Active B-Cell Receptor Signaling: Hit Validation in Renilla Reporter Assay; settings: TMD8 IkB-Renilla luciferase reporter, NF-kB signaling; series mostly up to 57.5 µM; also: nearly all actives have a fitted effect of over 70% in size
From the text: Diffuse large B-cell lymphoma (DLBCL) is the most common category of non-Hodgkin lymphoma, with ~20,000 new cases per year in the United States. DLBCL should be regarded as a collection of different neoplasms. Microarray gene expression analysis has defined two principal types of DLBCL, named for their similarity to normal B cell stages or activation states: a germinal center B-cell (GCB) type, and an activated B-cell (ABC) type. In ABC-DLBCL, a constitutive high-level activity of the NF-kappaB family of transcription factors has been observed (1) and NF-kappaB target genes are more highly expressed in ABC primary tumors than in GCB tumors. Functional studies have shown a constitutive high-level activity of the IkappaB (inhibitor of kappa-B) kinase (IKK) complex. […] Further analysis of DLBCL primary tumors for NF-kappaB target gene expression imply that although CARD11 is required for constitutive IKK activity in all ABC-DLBCL lines, mutations in CARD11 may be the root cause of IKK activation only in lines or tumors with such mutations. In other words, CARD11 mutations may explain NF-kappaB activation in only 10% of ABC-DLBCL cases. […] This process has been termed 'chronic active BCR signaling' (CABS). The goal of this screen is to find small-molecule inhibitors of the CABS pathway found in ABC-DLBCL lines using a cell-based assay that measures IkappaBalpa stability, which has already been extensively validated in the OCI-Ly3 line (PubChem AID:445; REF: 4). […] Hits from the primary screen were tested in this orthogonal secondary assay. NIH Molecular Libraries Probe Production Network [MLPCN] NIH Chemical Genomics Center [NCGC] MLPCN Grant: R03 DA031086 PI Name: Dr. R. Eric Davis
The IkB-Photinus/Renilla reporter assay differs from the primary assay in that the reporters are constitutively expressed, and based on luciferases that are different from the click beetle luciferases and each other. These differences should help to eliminate artifactual sources of activity specific to the primary assay. This assay uses the Dual-Glo substrate from Promega; extensively validated in a 96-well format, it could be converted to a smaller-well format. All lines needed for the IkB-Photinus/Renilla assay have already been prepared and extensively validated
Potency is read from the fitted curve at half-maximal effect.

Row | SMILES | Potency
1 | COc1ccc(-c2nn(CCC#N)cc2C(=O)Nc2ccc(C(C)=O)cc2)cc1[N+](=O)[O-] | inactive
2 | CCCCOCCCn1c(N)c(C(=O)OCCOC)c2nc3ccccc3nc21 | inactive
3 | COc1ccc(C=C2C(=O)N(C)C(=O)N(C)C2=O)cc1COc1ccc(NC(C)=O)cc1 | inactive
4 | Cc1cc(C)c(C(=O)CN2CCOCC2)c(C)c1 | inactive
5 | CCc1ccccc1N1C(=O)/C(=C/c2ccc(N3CCN(C)CC3)o2)C(=O)NC1=S | inactive
6 | COc1ccc(Cc2nccc3cc(OC)c(OC)cc23)cc1OC | inactive
7 | COc1cc2c(c(OC)c1OC)-c1ccc(O)c(=O)cc1C(NC(C)=O)CC2 (stereo unspecified) | inactive
8 | CC[C@]12CC[C@H](O)CC1=CCC1C2CC[C@]2(C)C(=O)CCC12 (stereo partly specified) | inactive
9 | C#CCOc1cc(C2C3=C(COC3=O)Nc3cc4c(cc32)OCO4)ccc1OC (stereo unspecified) | inactive
10 | COc1cc2c3cc1Oc1cc(ccc1O)C[C@@H]1c4c(cc(OC)c(O)c4Oc4ccc(cc4)C[C@H]3N(C)CC2)CCN1C | 23.9 µM (active)
11 | C/C(=N\N1CCCCC1)c1c(O)[nH]c(=O)[nH]c1=O | inactive
12 | CC(C)CCCn1c(O)c(/C=C2/C=CC=N2)c(=O)[nH]c1=O | inactive
13 | COc1cc(C2c3cc4c(cc3CC3COC(=O)C32)OCO4)cc(OC)c1OC (stereo unspecified) | inactive
14 | CCNC(=O)[C@H]1O[C@@H](n2cnc3c(N)ncnc32)[C@H](O)[C@@H]1O | inactive
15 | COc1cc2c(c(OC)c1OC)-c1ccc(O)cc1[C@@H](NC(C)=O)CC2 | inactive
16 | O=C1C(=O)c2cccc3cccc1c23 | 26.9 µM (active)
17 | CCCC[C@@H](C)C[C@@H](C)C(=O)N(C)[C@@H](CC(C)C)C(=O)N[C@H](C(=O)N(C)[C@H](C(=O)N1C[C@@H](O)C[C@H]1C(=O)N1C(=O)C=C[C@@H]1C)C(C)C)C(C)OC(C)=O (stereo partly specified) | 26.9 µM (active)
18 | O=c1c2ccccc2[se]n1-c1ccccc1 | 15.1 µM (active)
19 | COc1ccc(C(=O)Oc2cccc3cccnc23)cc1S(=O)(=O)N1CCOCC1 | inactive
20 | CN1C(=O)CN=C(c2ccc(Cl)cc2)c2cc(Cl)ccc21 | inactive
21 | C=CC[C@@H](CC/C=C/C=C/CC/C=C\[C@@H]1CSC([C@@H]2C[C@@H]2C)=N1)OC | 30.1 µM (active)
